Several values for one entry are separate records, joined by “and”; a condition that tells them apart may be missing. Equal entries are not always repeated. Inconclusive results are not listed. Activity calls are given as the source filed them. The call rests on the fitted dose curve; in most records, active means well fitted curve in the direction sought with a large enough effect; inconclusive means small, poorly fitted or top-dose-only effect, or another doubt; inactive means no such curve, though single readings can be large; an effect the other way counts as inactive or inconclusive.
What was measured:
[1] = qHTS of pediatric cancer cell lines to identify multiple opportunities for drug repurposing: Primary screen for DAOY cells (AID 1347090); further: nearly all actives have a fitted effect of over 55% in size; further: potency means the concentration at half of the fitted maximal effect
How it was run: (§1)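 Cell viability, CellTiter-Glo luminescence; 500-1,000 cells/well, 8- or 11-point titration, 48 h compound exposure at 37 degrees C, 5% CO2. Controls: DMSO neutral, bortezomib 2.3 µM final as positive.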

[2] = qHTS of pediatric cancer cell lines to identify multiple opportunities for drug repurposing: Primary screen for SJ-GBM2 cells (AID 1347091); further: potency means the concentration at half of the fitted maximal effect
How it was run: as §1

[3] = qHTS of pediatric cancer cell lines to identify multiple opportunities for drug repurposing: Primary screen for SK-N-MC cells (AID 1347093); further: potency means the concentration at half of the fitted maximal effect
How it was run: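 Metabolically active cells were quantified by ATP-dependent luminescence (CellTiter-Glo, 15 min at room temperature) following 48 h treatment. Cells had been plated at 500-1,000 per well and settled for 5 h beforehand.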

[4] = qHTS of pediatric cancer cell lines to identify multiple opportunities for drug repurposing: Primary screen for BT-37 cells (AID 1347094); further: potency means the concentration at half of the fitted maximal effect
How it was run: (§2)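 Viability was measured as metabolically active cells after 48 hours of treatment, read by CellTiter-Glo luminescence. Compounds were tested at multiple final concentrations, giving concentration-response curves.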

[5] = qHTS of pediatric cancer cell lines to identify multiple opportunities for drug repurposing: Primary screen for NB-EBc1 cells (AID 1347095); further: potency means the concentration at half of the fitted maximal effect
How it was run: as §2

[6] = qHTS of pediatric cancer cell lines to identify multiple opportunities for drug repurposing: Primary screen for Saos-2 cells (AID 1347097); further: nearly all actives have a fitted effect of over 40% in size; further: potency means the concentration at half of the fitted maximal effect
How it was run: as §2

[7] = qHTS of pediatric cancer cell lines to identify multiple opportunities for drug repurposing: Primary screen for SK-N-SH cells (AID 1347098); further: nearly all actives have a fitted effect of over 65% in size; further: potency means the concentration at half of the fitted maximal effect
How it was run: (§3)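 Cells (500-1,000/well) rested 5 h, then received compounds for 48 h; metabolically active cells were measured by CellTiter-Glo luminescence. Final concentrations spanned up to 46 µM (MIPE, 11-point) or 0.59 nM-46 µM (NPC, 8-point) in primary screens, 11-point in follow-ups.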

[8] = qHTS of pediatric cancer cell lines to identify multiple opportunities for drug repurposing: Primary screen for LAN-5 cells (AID 1347100); further: potency means the concentration at half of the fitted maximal effect
How it was run: as §3

[9] = qHTS of pediatric cancer cell lines to identify multiple opportunities for drug repurposing: Primary screen for BT-12 cells (AID 1347101); further: nearly all actives have a fitted effect of over 25% in size; further: potency means the concentration at half of the fitted maximal effect
How it was run: as §3

[10] = qHTS of pediatric cancer cell lines to identify multiple opportunities for drug repurposing: Primary screen for Rh18 cells (AID 1347102); further: nearly all actives have a fitted effect of over 65% in size; further: potency means the concentration at half of the fitted maximal effect
How it was run: as §3

[11] = qHTS of pediatric cancer cell lines to identify multiple opportunities for drug repurposing: Primary screen for OHS-50 cells (AID 1347103); further: nearly all actives have a fitted effect of over 40% in size; further: potency means the concentration at half of the fitted maximal effect
How it was run: as §3

[12] = qHTS of pediatric cancer cell lines to identify multiple opportunities for drug repurposing: Primary screen for RD cells (AID 1347104); further: nearly all actives have a fitted effect of over 55% in size; further: potency means the concentration at half of the fitted maximal effect
How it was run: as §2

[13] = qHTS of pediatric cancer cell lines to identify multiple opportunities for drug repurposing: Primary screen for MG 63 (6-TG R) cells (AID 1347105); further: nearly all actives have a fitted effect of over 50% in size; further: potency means the concentration at half of the fitted maximal effect
How it was run: as §2

[14] = qHTS of pediatric cancer cell lines to identify multiple opportunities for drug repurposing: Primary screen for control Hh wild type fibroblast cells (AID 1347106); further: nearly all actives have a fitted effect of over 55% in size; further: potency means the concentration at half of the fitted maximal effect
How it was run: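 Cells (500-1,000/well) in growth media were settled 5 h at 37 degrees C, then given compounds for 48 h. Viability was read as CellTiter-Glo luminescence. Primary runs used MIPE at 11 points (0.78 nM-46 µM) and NPC at 8 points (0.59 nM-46 µM); follow-ups used 11 points.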

[15] = qHTS of pediatric cancer cell lines to identify multiple opportunities for drug repurposing: Primary screen for A673 cells (AID 1347092); further: potency means the concentration at half of the fitted maximal effect; nearly all actives have a fitted effect of over 45% in size
How it was run: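 Titration-based qHTS on A673 cells: MIPE compounds spanned 11 points (0.78 nM to 46 µM final), NPC compounds 8 points (0.59 nM to 46 µM final). Viability after 48 h was measured by ATP luminescence.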

[16] = qHTS of pediatric cancer cell lines to identify multiple opportunities for drug repurposing: Primary screen for NB1643 cells (AID 1347099); further: nearly all actives have a fitted effect of over 50% in size; further: potency means the concentration at half of the fitted maximal effect
How it was run: as §2

[17] = qHTS of pediatric cancer cell lines to identify multiple opportunities for drug repurposing: Primary screen for Rh30 cells (AID 1347107); further: series mostly up to about 46 µM; nearly all actives have a fitted effect of over 75% in size
How it was run: as §3

[18] = qHTS of pediatric cancer cell lines to identify multiple opportunities for drug repurposing: Primary screen for U-2 OS cells (AID 1347096); further: nearly all actives have a fitted effect of over 50% in size; further: potency means the concentration at half of the fitted maximal effect
How it was run: as §3

[19] = qHTS of pediatric cancer cell lines to identify multiple opportunities for drug repurposing: Primary screen for TC32 cells (AID 1347089); further: nearly all actives have a fitted effect of over 60% in size
How it was run: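 A viability screen of TC32 cells was run over 48 h, with primary MIPE doses spanning 0.78 nM–46 µM and NPC doses 0.59 nM–46 µM. ATP luminescence (CellTiter-Glo) served as the read-out.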

O=c1cc(N2CCOCC2)oc2c(-c3cccc4c3sc3ccccc34)cccc12
Potency [1]: 18.7 µM (active) | Potency [2]: 5.9 µM (active) | Potency [3]: 5.26 µM (active) | Potency [4]: 21.7 µM (active) | Potency [5]: 8.33 µM (active) | Potency [6]: 18.7 µM (active) | Potency [7]: inactive | Potency [8]: 14.8 µM (active) | Potency [9]: 24.3 µM (active) | Potency [10]: 18.7 µM (active) | Potency [11]: 7.69 µM (active) | Potency [12]: 13.2 µM (active) | Potency [13]: 14.8 µM (active) | Potency [14]: inactive

NC(CO)(CO)CCc1ccc(Sc2cccc(OCc3ccccc3)c2)cc1Cl
Potency [1]: 23.5 µM (active) | Potency [2]: 18.7 µM (active) | Potency [15]: 14.8 µM (active) | Potency [3]: 2.64 µM (active) | Potency [4]: 19.3 µM (active) | Potency [5]: 1.87 µM (active) | Potency [6]: 29.6 µM (active) | Potency [7]: 19.2 µM (active) | Potency [16]: 16.6 µM (active) | Potency [8]: 4.18 µM (active) | Potency [9]: 30.6 µM (active) | Potency [11]: 27.3 µM (active) | Potency [12]: 33.2 µM (active) | Potency [13]: 29.6 µM (active) | Potency [17]: inactive

Cc1nc(N)sc1-c1ccnc(Nc2ccc(N3CCOCC3)cc2)n1
Potency [1]: 18.7 µM (active) | Potency [2]: 2.35 µM (active) | Potency [15]: 9.35 µM (active) | Potency [3]: 1.05 µM (active) | Potency [4]: 24.3 µM (active) | Potency [5]: 23.5 µM (active) | Potency [18]: 18.7 µM (active) | Potency [6]: 11.8 µM (active) | Potency [7]: 6.81 µM (active) | Potency [16]: 9.35 µM (active) | Potency [8]: 0.332 µM (active) | Potency [9]: 24.3 µM (active) | Potency [10]: 16.6 µM (active) | Potency [11]: 3.85 µM (active) | Potency [12]: 20.9 µM (active) | Potency [13]: 5.9 µM (active) | Potency [14]: 16.6 µM (active)

Nc1nc(F)nc2c1ncn2[C@@H]1O[C@H](COP(=O)(O)O)[C@@H](O)[C@H]1O
Potency [1]: 4.69 µM (active) | Potency [2]: 0.662 µM (active) | Potency [15]: 14.8 µM (active) | Potency [3]: 0.264 µM (active) | Potency [4]: 15.3 µM (active) | Potency [5]: 0.935 µM (active) | Potency [6]: 0.743 µM (active) | Potency [16]: 16.6 µM (active) | Potency [10]: inactive | Potency [11]: 0.485 µM (active) | Potency [13]: 0.469 µM (active)

CN[C@@H](C)C(=O)N[C@H]1CN(C(=O)CC(C)C)CC[C@H]2CC[C@@H](C(=O)NC(c3ccccc3)c3ccccc3)N2C1=O
Potency [1]: 2.35 µM (active) | Potency [2]: 0.935 µM (active) | Potency [15]: 0.0074 µM (active) | Potency [3]: 0.372 µM (active) | Potency [4]: 0.153 µM (active) | Potency [5]: 2.96 µM (active) | Potency [18]: inactive | Potency [6]: 0.296 µM (active) | Potency [16]: inactive | Potency [8]: 0.187 µM (active) | Potency [9]: 0.485 µM (active) | Potency [11]: 0.243 µM (active) | Potency [14]: inactive | Potency [17]: inactive

O=C(N[C@@H](c1ccccc1)[C@@H]1CCCCN1)c1cccc(C(F)(F)F)c1Cl
Potency [1]: inactive | Potency [2]: inactive | Potency [3]: 20.9 µM (active) | Potency [4]: 19.3 µM (active) | Potency [5]: 7.43 µM (active) | Potency [18]: inactive | Potency [6]: inactive | Potency [7]: 21.5 µM (active) | Potency [16]: inactive | Potency [8]: 18.7 µM (active) | Potency [10]: inactive | Potency [13]: inactive | Potency [14]: inactive | Potency [17]: inactive

NC(=O)[C@@H](CCC(F)(F)F)N(Cc1ccc(-c2ncon2)cc1F)S(=O)(=O)c1ccc(Cl)cc1
Potency [19]: inactive | Potency [3]: 23.5 µM (active) | Potency [5]: inactive | Potency [7]: inactive | Potency [8]: inactive | Potency [10]: inactive | Potency [14]: inactive

O=C(NOCC(O)CO)c1cc(Br)c(F)c(F)c1Nc1ccc(I)cc1F (stereo unspecified)
Potency [1]: 14.8 µM (active) | Potency [2]: inactive | Potency [15]: 9.35 µM (active) | Potency [3]: 0.132 µM (active) | Potency [4]: inactive | Potency [7]: 0.341 µM (active) | Potency [8]: inactive | Potency [12]: 0.148 µM (active) | Potency [13]: 11.8 µM (active) | Potency [14]: inactive

O=C(CCCCCCC(=O)Nc1ccccc1)NO
Potency [1]: 4.22 µM (active) and 5.9 µM (active) | Potency [2]: 1.33 µM (active) and 1.87 µM (active) | Potency [15]: 3.35 µM (active) and 4.69 µM (active) | Potency [3]: 1.48 µM (active) | Potency [4]: 5.5 µM (active) and 7.69 µM (active) | Potency [5]: 1 nM (active) and 1.48 µM (active) | Potency [18]: 3.35 µM (active) and 4.69 µM (active) | Potency [6]: 4.73 µM (active) and 5.9 µM (active) | Potency [7]: 2.73 µM (active) and 7.64 µM (active) | Potency [16]: 944 nM (active) and 1.32 µM (active) | Potency [8]: 1 nM (active) and 1.32 µM (active) | Potency [9]: 6.92 µM (active) and 17.2 µM (active) | Potency [10]: 2.99 µM (active) and 4.18 µM (active) | Potency [11]: 2.19 µM (active) and 2.73 µM (active) | Potency [12]: 5.31 µM (active) and 6.62 µM (active) | Potency [13]: 3.35 µM (active) and 3.72 µM (active)

COc1ccc2c3c1OC1C[C@@H](O)C=C[C@@]31CCN(C)C2 (stereo partly specified)
Potency [19]: inactive | Potency [4]: inactive | Potency [6]: inactive | Potency [8]: inactive | Potency [9]: inactive | Potency [11]: inactive | Potency [13]: inactive | Potency [14]: inactive

CC(=O)Nc1ccc([C@H](C)C(=O)Nc2ncc(C(C)C)s2)cc1
Potency [1]: 1.48 µM (active) | Potency [2]: 0.743 µM (active) | Potency [15]: 0.743 µM (active) | Potency [3]: 0.332 µM (active) | Potency [4]: 4.32 µM (active) | Potency [5]: 2.35 µM (active) | Potency [6]: 4.18 µM (active) | Potency [7]: 4.82 µM (active) | Potency [9]: 1.22 µM (active) | Potency [11]: 3.85 µM (active) | Potency [12]: 4.18 µM (active) | Potency [13]: 1.87 µM (active)

O=C1NC(=O)C(=Cc2cccc(C(F)(F)F)c2)S1
Potency [19]: inactive | Potency [4]: inactive | Potency [18]: inactive | Potency [6]: inactive | Potency [7]: inactive | Potency [8]: inactive | Potency [10]: inactive | Potency [12]: inactive | Potency [13]: inactive

COc1cccc([C@@H](C)NCCCc2ccccc2Cl)c1
Potency [19]: inactive | Potency [4]: inactive | Potency [18]: inactive | Potency [6]: inactive | Potency [16]: 20.9 µM (active) | Potency [8]: inactive | Potency [11]: inactive | Potency [12]: inactive | Potency [17]: inactive

— PubChem BioAssay (NCATS)
